# According to PubChem BioAssay AID686978 (National Center for Advancing Translational Sciences (NCATS), 2013):
# Out of some 420,000 compounds screened, about 64,000 (15%) were called active. Roughly 27% stayed inconclusive and do not appear here. The call rests on the fitted dose curve; in most records, active means well fitted inhibition curve with a large enough effect; inconclusive means small, poorly fitted or top-dose-only effect; inactive means flat fitted curve, though single readings scatter. Only a sample is shown.
# Assay: qHTS for Inhibitors of human tyrosyl-DNA phosphodiesterase 1 (TDP1): qHTS in cells in absence of CPT; further: nearly all actives have a fitted effect of over 55% in size
# Conditions: DT40 Tdp1-/- hTDP1 cells, no CPT, ATP luminescence, 48 h; activity change, negative = growth inhibition: at 46.2 µM (top of the series)
# How it was run: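 Stably hTDP1-transfected Tdp1-null chicken DT40 cells were treated with library compounds minus camptothecin and grown for at least 48 hr at 37 °C, after which cellular ATP was quantified by luminescence.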
# On the % scale 0 is the no-effect control and ±100 the full control effect; potency means the concentration at half of the fitted maximal effect.
SMILES,"activity change, negative = growth inhibition",Potency
COC(=O)C1CCN(C(=O)COC(=O)c2cc(S(=O)(=O)N3CCOCC3)ccc2C)CC1,-11% (inactive),
S=c1c2[nH]cnc2ncn1CCSc1ncnc2nc[nH]c12,-24.7% (inactive),
COc1ccc(NC(=O)C2(C)Cc3c(-c4ccc(C(N)=O)cc4)ccnc3O2)cc1 (stereo unspecified),-13.6% (inactive),
CC1(C(=O)OCC(=O)Nc2ncc(Cl)cc2Cl)CC1(Cl)Cl (stereo unspecified),-4.44% (inactive),
CCN(CC)CCn1c(=S)[nH]c2ncccc2c1=O,,inactive
Cc1cccc(C(=O)OCC(=O)Nc2ccc(F)cc2)c1,-23.4% (inactive),
Cc1ccccc1-n1nc(SCC(=O)O)sc1=S,-3.4% (inactive),
CC(CO)(CO)NC(=O)c1ccc(=O)[nH]n1,7.23% (inactive),
Cc1ccccc1NC(=O)CSc1nc2ccc(Nc3nc(N4CCOCC4)nc(N4CCOCC4)n3)cc2s1,,14.6 µM (active)
CC(Oc1ccc(F)cc1)C(=O)Nc1cc(S(=O)(=O)N2CCOCC2)ccc1N1CCN(C)CC1 (stereo unspecified),-1.55% (inactive),
Cc1ccc(-c2cc(C(=O)NN)n[nH]2)o1,-13% (inactive),
CCOC(=O)CNC(=O)CSc1nc2cccnc2n1CC,-5.19% (inactive),
Cc1cc(/C=C2/SC(=O)N(CC(=O)N3CCCC3)C2=O)c(C)n1C,-8.02% (inactive),
O=C(CC1C(=O)NCCN1CC(c1ccccc1)c1ccccc1)NCC1CCOCC1 (stereo unspecified),-6.96% (inactive),
CN(Cc1cccc2ncccc12)C(=O)CC1C(=O)NCCN1Cc1ccc(F)cc1 (stereo unspecified),-8.69% (inactive),
COc1ccc(C(CNC(=O)c2ccc(S(=O)(=O)Nc3ccccc3C)cc2)N2CCOCC2)cc1 (stereo unspecified),-29.7% (inactive),
Cc1c(/C=N\NC(=O)c2cc3ccccc3o2)c2ccccc2n1C,,3.66 µM (active)
Cc1ccc(NC(=O)CSc2sc3c(O)cc(=O)[nH]c3c2C#N)cc1C,0.436% (inactive),
CN(C)C(=O)CCc1ccc2c3c([nH]c2c1)[C@]1(CCc2ccccc2)[C@@H](C(=O)N2CCCCC2)C[C@H](CC(=O)NCCC2=CCCCC2)C(=O)N1CC3,,9.2 µM (active)
Cc1ccc(C(=O)NN(CCC#N)C2=NS(=O)(=O)c3ccccc32)cc1,-5.12% (inactive),
COc1ccc(NC(=O)C(Br)C(C)C)cc1 (stereo unspecified),-12.5% (inactive),
COc1ccccc1-n1cnc2cc(C(=O)NCC3CCCO3)ccc21 (stereo unspecified),-7.49% (inactive),

SMILES,"activity change, negative = growth inhibition",Potency
CCCCC(=O)Nc1c2c(nn1-c1ccc([N+](=O)[O-])cc1)CS(=O)(=O)C2,13.8% (inactive),
CCCn1nc(C(=O)Nc2ccc3nc(C)sc3c2)c2ccccc2c1=O,,18.4 µM (active)
COc1ccccc1C(=O)NNC(=O)c1ccc(NC(=O)c2ccccc2)cc1,-8.31% (inactive),
O=C(/C=C/c1ccc(Cl)c([N+](=O)[O-])c1)c1ccc(O)cc1,,4.61 µM (active)
Cc1cc(C(F)F)nn1CC(=O)NC1CCCCCC1,2.11% (inactive),
CSc1ccc(CNCCN2CCOCC2)cc1,-16.9% (inactive),
Cc1ccc(C(=O)N/C(=C\c2ccco2)C(=O)N2CCSCC2)cc1C,2.18% (inactive),
Cc1cc(OC(=O)c2ccccc2)c([N+](=O)[O-])c(=O)[nH]1,17.1% (inactive),
CCC(=O)/C=C1\Sc2ccccc2N1CC,-14.8% (inactive),
CCOC(=O)N1CCN(C(=O)c2ccccc2SCC(=O)NCC2CCCCC2)CC1,-22.5% (inactive),
CCCCNC(=O)C[C@@H]1C[C@@]2(C(=O)OCC)CCC=C2N(Cc2ccco2)C1=O,-10.6% (inactive),
CSc1ncnc2c1ncn2CC(=O)C1CCC2C3CCC4=CC(=O)CCC4(C)C3CCC12C (stereo unspecified),,5.8 µM (active)
Cc1ccc(CNC(=O)C2CCCN(S(C)(=O)=O)C2)cc1 (stereo unspecified),-9.73% (inactive),
COc1ccc(C2C(C(C)=O)=C(O)C(=O)N2Cc2cccnc2)cc1 (stereo unspecified),-13.7% (inactive),
CC(C)(C)NC(=O)CSc1nc(-c2ccc(F)cc2)cc(C(F)(F)F)n1,,18.4 µM (active)
COc1ccc(OCCCC(=O)OC(C)C(=O)Nc2ccccc2[N+](=O)[O-])cc1 (stereo unspecified),-8.79% (inactive),
CC(C)C[C@H](NC(=O)N1CC(=O)Nc2ccccc21)C(=O)N[C@H](Cc1ccccc1)C(=O)O,6.12% (inactive),
CCOC(=O)c1sc2nc(CSCC(=O)OCc3ccc(C(=O)OC)o3)[nH]c(=O)c2c1C,-10.1% (inactive),
CCOC(=O)c1c(C)[nH]c(C(=O)OCC(=O)c2ccc(OC)cc2OC)c1C,-18.7% (inactive),
CC(NC(=O)c1cc(=O)[nH]c2ccccc12)c1ccc(F)cc1F (stereo unspecified),-17.3% (inactive),
COc1ccccc1-n1nnnc1SCC(=O)NC(=O)Cc1ccccc1,9.83% (inactive),
CCOc1ccc(S(=O)(=O)N(CC(=O)NCCSCc2ccc(C)cc2)c2ccccc2)cc1,-14.4% (inactive),

SMILES,"activity change, negative = growth inhibition",Potency
CCN1C(=O)/C(=C\N2CCN(c3cccc(Cl)c3)CC2)SC1=S,,16.4 µM (active)
CCC(CC)c1nnc(NS(=O)(=O)Cc2ccccc2)s1,-0.792% (inactive),
COc1ccccc1C1C(C(N)=O)=C(C)Nc2nc(CCCO)nn21 (stereo unspecified),-29.3% (inactive),
O=C(Nc1ccc(F)cc1)N1CCN(c2ccc(F)cc2)CC1,-1.59% (inactive),
CCn1c(SC(C)C(=O)Nc2ccc(N3CCOCC3)cc2)nnc1-c1ccco1 (stereo unspecified),-4.59% (inactive),
Cc1csc(NC(=O)Nc2ccccc2[N+](=O)[O-])n1,-20.3% (inactive),
COc1ccc(S(=O)(=O)N(CC(=O)N/N=C/c2ccccc2C(=O)O)c2ccccc2OC)cc1,8.49% (inactive),
Cc1cccc(NC(=O)CSC(N)=O)c1C,,18.4 µM (active)
CCc1nc2ccc(C(=O)Nc3cccc(OC)c3)cn2c1N(CCC(C)C)CCN(C)C,-99.5% (inactive),
C[C@@H]1ON(C)[C@H]2C[C@H]3c4cc(N5CCN(C)CC5)ccc4CCN3C(=O)[C@@H]12,0.647% (inactive),
O=C(O)C(=Cc1ccccc1[N+](=O)[O-])c1ccccc1,-12.4% (inactive),
CC(C)OCCCNC(=O)CN1C(=O)/C(=C/c2ccccc2F)Oc2ccccc21,,10.3 µM (active)
CC(C)(C)n1nnc(CCc2nnn(C(C)(C)C)n2)n1,,inactive
CCOc1c2ccc(C(=O)NCc3ccc4c(c3)OCO4)cc2nn1C,-0.712% (inactive),
COc1cc2[nH]c(=S)n(Cc3ccc(C)o3)c(=O)c2cc1OC,-18.2% (inactive),
CC1(Cc2cccc(C#N)c2)C(=O)Nc2ccc(-c3cccc(C(F)(F)F)c3)cc21 (stereo unspecified),,20.6 µM (active)
CCOc1ccc(S(=O)(=O)Nc2ccncc2)c(C)c1C,-7.83% (inactive),
O=C(Cc1ccccc1)NCc1ccc(F)cc1,5.8% (inactive),
Cc1ccc(S(=O)(=O)NCC(=O)N(CC(=O)NCC2CCCO2)c2cccc(F)c2)cc1 (stereo unspecified),-5.08% (inactive),
COc1ccc(CCNC(=O)CCCCn2c(=O)[nH]c3ccccc3c2=O)cc1OC,-11% (inactive),
C=C1C=C(C(F)F)n2ncc(C(=O)NCCc3ccccc3OC)c2N1,,17.8 µM (active)
Cc1ccc2[nH]c(=O)c(COC(=O)c3ccccn3)cc2c1,-0.351% (inactive),

SMILES,"activity change, negative = growth inhibition",Potency
O=C(Cc1nn[nH]n1)NCCC1=CCCCC1,-18.9% (inactive),
O=C(NCCCNCc1ccccc1)c1ccc(/C=N/O)nc1,3.22% (inactive),
O=C1c2cccnc2C(=O)N1Cc1cccs1,-22% (inactive),
CC1=NN(c2ccc(Cl)c(C(=O)O)c2)C(=O)/C1=C/c1ccc(-c2ccccc2[N+](=O)[O-])o1,,inactive
COC(=O)c1cc(C(=O)CSc2nc(C)cc(C)n2)ccc1O,-0.488% (inactive),
COc1ccccc1NC(=O)CSC1=Nc2ccccc2C2=NC(CC(=O)NCc3cccs3)C(=O)N12 (stereo unspecified),,20.6 µM (active)
Cc1cccc(C)c1NC(=O)N1CC(C)OC(C)C1 (stereo unspecified),19.8% (inactive),
COc1ccc2[nH]c(=O)c(CN(Cc3nnnn3CCc3ccccc3)CC3CCCO3)cc2c1 (stereo unspecified),,9.2 µM (active)
O=C(Nc1ccc(-n2ccnc2P(=O)(O)c2ccccc2)cc1)c1ccccc1Br,-25.4% (inactive),
CCOC(=O)N1CCN(CC(=O)c2ccc3c(c2)CCN3)CC1,-13.7% (inactive),
Cc1nc(Nc2ccccc2C)c2cnn(C)c2n1,-12.1% (inactive),
COc1ccc(-c2nnco2)cc1OC,-8.54% (inactive),
Cc1cc(C)c(C#N)c(SCC(=O)N(CC(C)C)C2CCS(=O)(=O)C2)n1 (stereo unspecified),10.4% (inactive),
CN(C)c1nnnn1-c1ccc(Cl)cc1,-1.87% (inactive),
Cc1cccc(-n2ncc3c(=O)[nH]c(SCC(=O)Nc4cc(C)on4)nc32)c1,-21.6% (inactive),
Cc1nc(N2CCOCC2)nc2c1CCCC2,-3.14% (inactive),
COC(=O)C(NS(=O)(=O)c1ccc(F)cc1)c1ccccc1 (stereo unspecified),-17.5% (inactive),
Cc1cc(C(=O)COc2ccccc2[N+](=O)[O-])c(C)n1-c1cccc(S(=O)(=O)N2CCOCC2)c1,,23.1 µM (active)
COc1cccc(-c2cc(NC(C)=O)c3ncc(-c4cccc(C(C)=O)c4)n3c2)c1,,23.1 µM (active)
Cc1ccc(C(=O)N/N=C/c2cccc3ccccc23)cn1,-2.46% (inactive),
N#CC(C(N)=O)=C1CCC2(CC1)OCCCCO2,6.97% (inactive),
O=C(O)C(NS(=O)(=O)c1cccc2nsnc12)c1ccccc1 (stereo unspecified),9.14% (inactive),

SMILES,"activity change, negative = growth inhibition",Potency
CCCCCCCCC(=O)NCCOc1ccccc1,2.92% (inactive),
Oc1cc(O)c2c(c1)OC(c1ccc(O)c(O)c1)C(O)C2 (stereo unspecified),-6.57% (inactive),
CCN1CCN(c2c(Cl)cccc2NC(=O)c2ccc(Br)o2)CC1,,16.4 µM (active)
COc1ccc(-c2nc3cc([N+](=O)[O-])ccc3o2)cc1OC,-5.45% (inactive),
Cc1nn(-c2ccccc2)c(C)c1/C=C/C(=O)OC(C)C(N)=O (stereo unspecified),-4.84% (inactive),
Cn1cccc1/C=N/NC(=O)c1ccc(OC(F)(F)C(F)F)cc1,-7.72% (inactive),
Cc1ccc(NC(=O)OCCNC(=O)c2ccncc2)cc1,-1.06% (inactive),
O=C(CSc1nnc(SCc2ccc(F)cc2)s1)Nc1ccc(C(=O)O)cc1,5.88% (inactive),
Cc1c(C(=O)O)nnn1-c1nonc1N,0.48% (inactive),
O=C1NC2(CCCCC2)N=C1c1ccccc1,0.724% (inactive),
O=C(Nc1cc(S(=O)(=O)N2CCOCC2)ccc1Cl)c1cc(=O)c2ccccc2o1,,20.6 µM (active)
CC1(C(=O)NS(=O)(=O)c2ccc(C#N)cc2)CCN1C(=O)CC1CCCC1 (stereo unspecified),11.1% (inactive),
CCCCn1c(N)c(N(CC)C(=O)/C=C/c2ccco2)c(=O)[nH]c1=O,21.7% (inactive),
COc1ccc(NC(=O)NC(C)c2c(-n3cccc3)sc(C)c2C)cc1OC (stereo unspecified),,16.4 µM (active)
CC(C)=C1SC(N2CCN(c3cccc(C)c3)CC2)=NC1=O,,20.6 µM (active)
CCC(C)(C)NC(=O)C(c1ccccn1)N(C(=O)c1csnn1)c1ccccc1 (stereo unspecified),-21.4% (inactive),
CCCCNC(=O)C1CCCNC1=O (stereo unspecified),-7.1% (inactive),
COc1ccc(-c2cn3c(C)c(C(=O)Nc4cc(C)cc(C)c4)sc3n2)cc1,,16.4 µM (active)
